Source: PubChem BioAssay (NCATS)
Inconclusive results are not listed. Entries that show only a call come without a potency. Calls of active or inactive are those of the source. Calls follow the shape of the dose curve; as a rule, active = well fitted inhibition curve with a large enough effect; inconclusive = small, poorly fitted or top-dose-only effect; inactive = flat fitted curve, though single readings scatter.

Experiment: BET inhibitor-based combinations targeting novel dependencies in MECOM-rearranged (r) AML: AML-191 cell line (AID 2202236; also: nearly all actives have a fitted effect of over 35% in size)
Details: AML-191 viability, CellTiter-Glo luminescence, 48 h; series mostly up to 46 µM
Description: Ecotropic viral insertion site 1 (EVI1) is located on chromosome 3q26.2 as part of the MECOM (MDS and EVI1 complex) locus. Under normal hematopoiesis, EVI1 is a regulator of hematopoietic stem cell maintenance and self-renewal and EVI1 levels decrease as the cells differentiate. In approximately 5-10% of de novo acute myeloid leukemia (AML) EVI1 is aberrantly expressed, including Chromosomal inv(3)(q21;q26.2) or t(3;3)(q21;q26.2) alterations (MECOM-r) that account for about 50% of AML with EVI1 overexpression 31. AMLs with high levels of EVI1 have a poor prognosis and an overall survival time averaging between 10-14 months. EVI1 overexpression confers resistance in leukemia cells, highlighting the need to develop new targeted therapies for EVI1 overexpressing AMLs.
Here, we performed an unbiased chemical drug screening by evaluating the single agent activity of a collection of 2,480 oncology-focused, approved and investigational drugs (NCATS Mechanism Interrogation Plates, MIPE v5.0) against a panel of seven AML cell lines. These included four MECOM-r cell-lines (AML-191, AML-194, UCSD-AML1 and HNT-34) and three non-MECOM-r AMLs (MV4-11, OCI-AML3 and SET-2). Exploiting the mechanistic redundancy built in the library, we identified target-level sensitivities in MECOM-r AML cells and relative activity as compared to other AML subtypes.
A collection of 2480 mechanistically annotated dugs (MIPE v5.0) was used to screen four 3q26.2 rearranged AML cell lines and three non-3q26.2 rearranged AML cell lines. This library purposely exploits redundancy by including multiple inhibitors of key onco-targets, while simultaneously encompassing mechanistic diversity, targeting more than 800 distinct mechanisms of action. Briefly, cells were seeded in 5 uL of growth media using a Multidrop Combi dispenser into 1536 well white polystyrene tissue culture treated plates (Corning) at a density of 500cells/well. For each cell-line, for each of the 2480 drugs in MIPE v5.0 library, an 11-point dose curve was generated via a 1536 pin-tool. Plates were incubated for 48 hr at standard incubator conditions, covered by a stainless steel gasketed lid to prevent evaporation. Cell viability was determined by luminescence based, Cell Titer Glo assay (Promega). In detail, 3 uL of Cell Titer Glo were added to each well and plates were incubated at room temperature for 15 min with a stainless-steel lid in place. Luminescence readings were taken using a Viewlux (PerkinElmer) with a 2 s exposure time per plate. Compound dose-response curves were normalized to DMSO and empty well controls on each plate. Quantitative drug activity data from dose-response curves was determined utilizing area Under the Curve (AUC) and Z-transformed AUC (Z-AUC, a mean-centering transformation applied to each individual cell-line screened).
Potency is read from the fitted curve at half-maximal effect.

| Structure (SMILES) | Potency |
| --- | --- |
| C[C@]12CC[C@H](O)CC1=CC[C@@H]1[C@@H]2CC[C@]2(C)C(=O)CC[C@@H]12 | inactive |
| Cc1ccccc1-n1c(Cn2cnc3c(N)ncnc32)nc2cccc(C)c2c1=O | inactive |
| CCC1(c2ccc(N)cc2)CCC(=O)NC1=O (stereo not given) | inactive |
| O=C(O)CNC(=O)c1c(O)c2ccccc2n(Cc2ccccc2)c1=O | inactive |
| O=C(Oc1ccc([N+](=O)[O-])cc1)N1CCC(C(O)(c2ccc3c(c2)OCO3)c2ccc3c(c2)OCO3)CC1 | inactive |
| CC1=C(O)C(=O)C=C2C1=CC=C1[C@@]2(C)CC[C@@]2(C)[C@@H]3C[C@](C)(C(=O)O)CC[C@]3(C)CC[C@]12C | 0.934 µM (active) |
| CN(C)[C@@H]1C(=O)C(C(N)=O)=C(O)[C@@]2(O)C(=O)C3=C(O)c4c(O)cccc4[C@@](C)(O)[C@H]3C[C@@H]12 | inactive |
| CC(C)(O)/C=C\C(=O)[C@](C)(O)[C@H]1[C@H](O)C[C@]2(C)[C@@H]3CC=C4[C@@H](C=C(O)C(=O)C4(C)C)[C@]3(C)C(=O)C[C@@]12C | 0.0934 µM (active) |
| COc1cc2c(cc1F)C(c1ccccc1Cl)=Nc1c(n[nH]c1C)N2 | 1.66 µM (active) |
| CCOc1ccccc1-n1c(C(C)N2CCN(C(=O)COc3ccc(Cl)cc3)CC2)nc2ccccc2c1=O (stereo not given) | 2.63 µM (active) |
| O=c1[nH]c2ccc(Cl)cc2c(N[C@@H]2CN3CCC2CC3)c1-c1nc2ccccc2[nH]1 | 0.417 µM (active) |
| C[C@]12Cc3cn[nH]c3C[C@@H]1CC[C@@H]1[C@@H]2CC[C@@]2(C)[C@H]1CC[C@]2(C)O | inactive |
| O=C1C=CC[C@@H]2[C@H]3CCCN4CCC[C@@H](CN12)[C@@H]34 | inactive |
| O=P1(NCCCl)OCCCN1CCCl (stereo not given) | inactive |
| CC(=O)N1N=C(c2ccc(N)cc2)c2cc3c(cc2C[C@H]1C)OCO3 | inactive |
| CC(C)[C@]12O[C@H]1[C@@H]1O[C@]13[C@]1(O[C@H]1C[C@H]1C4=C(CC[C@@]13C)C(=O)OC4)[C@@H]2O | 0.0372 µM (active) |
| Cc1[nH]nc2ccc(-c3cncc(OC[C@@H](N)Cc4c[nH]c5ccccc45)c3)cc12 | 0.833 µM (active) |
| CC1(C)C(=O)N(c2ccc(C#N)c(C(F)(F)F)c2)C(=S)N1Cc1ccc(-c2cn[nH]n2)cc1 | 18.6 µM (active) |
| CC(C)CC(N(C)C)C1(c2ccc(Cl)cc2)CCC1 (stereo not given) | inactive |
| C/C(=C\c1csc(C)n1)[C@@H]1C[C@@H]2O[C@]2(C)CCC[C@H](C)[C@H](O)[C@@H](C)C(=O)C(C)(C)[C@@H](O)CC(=O)O1 | 0.0105 µM (active) |

| Structure (SMILES) | Potency |
| --- | --- |
| COC(=O)[C@@]12OC[C@]34[C@H]([C@@H](O)[C@@H]1O)[C@@]1(C)CC(=O)C(O)=C(C)[C@@H]1C[C@H]3OC(=O)[C@H](OC(=O)/C=C(\C)C(C)C)[C@@H]24 | 0.0066 µM (active) |
| CN(C)[C@@H]1C(=O)C(C(N)=O)=C(O)[C@@]2(O)C(=O)C3=C(O)c4c(O)cccc4[C@@](C)(O)[C@H]3[C@H](O)[C@@H]12 | inactive |
| O=C1CC[C@@]2(O)[C@H]3Cc4ccc(O)c5c4[C@@]2(CCN3CC2CC2)[C@H]1O5 | inactive |
| C[C@@H]1O[C@@H](O[C@H]2C[C@@H](O)[C@]3(CO)[C@H]4[C@H](O)C[C@]5(C)[C@@H](C6=CC(=O)OC6)CC[C@]5(O)[C@@H]4CC[C@]3(O)C2)[C@H](O)[C@H](O)[C@H]1O | 0.0833 µM (active) |
| Cc1cccc(C)c1NC(=O)CN1CCCC1=O | inactive |
| C[C@H]1CCC/C=C/C2C[C@H](O)C[C@H]2[C@H](O)/C=C/C(=O)O1 (stereo not given in full) | 0.332 µM (active) |
| NN=C(N)N | inactive |
| C[C@H]1[C@H](O)[C@@H](C)/C=C/C=C/CC/C=C/C=C/C=C/C=C/[C@H](O[C@@H]2O[C@H](C)[C@@H](O)[C@H](N)[C@@H]2O)C[C@@H]2O[C@](O)(C[C@@H](O)[C@H](O)CC[C@@H](O)C[C@@H](O)C[C@@H](O)CC(=O)O[C@H]1C)C[C@H](O)[C@H]2C(=O)O | inactive |
| Cc1sc2c(c1C)C(c1ccc(Cl)cc1)=N[C@@H](CC(N)=O)c1nnc(C)n1-2 | 0.209 µM (active) |
| Cn1c(COP(=O)(NCCBr)NCCBr)cnc1[N+](=O)[O-] | inactive |
| Fc1ccc(C(OCCN2CCN(CCCc3ccccc3)CC2)c2ccc(F)cc2)cc1 | 18.6 µM (active) |
| COC[C@H]1OC(=O)c2coc3c2[C@@]1(C)C1=C(C3=O)[C@@H]2CC[C@H](O)[C@@]2(C)C[C@H]1OC(C)=O | 7.42 µM (active) |
| CSCC[C@@H](NC(=O)[C@@H](Cc1ccccc1)NC(=O)CNC(=O)CNC(=O)[C@@H](N)Cc1ccc(O)cc1)C(=O)O | inactive |
| C[C@]12CC[C@H]3[C@@H](CC[C@@]45O[C@@H]4C(O)=C(C#N)C[C@]35C)[C@@H]1CC[C@@H]2O | inactive |
| C[C@@H]1CN(Cc2ccc(F)cc2)CCN1C(=O)COc1ccc(Cl)cc1NC(N)=O | 7.42 µM (active) |
| C[C@@]12OC(=O)[C@]1([C@@H](O)[C@@H]1C=CCCC1)NC(=O)[C@@H]2CCCl | 0.0263 µM (active) |
| Cn1c(CCCC(=O)O)nc2cc(N(CCCl)CCCl)ccc21 | 16.6 µM (active) |
| CC(C)(C)c1cc(C=C(C#N)C#N)cc(Br)c1O | 18.6 µM (active) |
| CC1=C2C[C@H]3[C@@H](CC=C4C[C@@H](O)CC[C@@]43C)[C@@H]2CC[C@]12O[C@@H]1C[C@H](C)CN[C@H]1[C@H]2C | inactive |
| COc1cc([C@@H]2c3cc4c(cc3[C@@H](O)C3COC(=O)C32)OCO4)cc(OC)c1O (stereo not given in full) | 0.296 µM (active) |
